For 98 molecules, inhibition results are on record in PubChem BioAssay AID1376 (SRMLSC, 2008).

The campaign covered roughly 220,000 compounds. About 530 (0.24%) were called active. The sample holds actives, similar compounds and a random draw of the others, so the mix is not that of the screen. Measured potencies and affinities stand elsewhere. Values without a mark were called inactive. No stated cut-off is given here; in the data, active means inhibition above about 13%; inconclusive means no clear call, values can overlap the other calls; inactive means below that.

What is called inhibition is the drop in the measured response relative to a control, in per cent.

The target in the test is Bifunctional protein GlmU (Mycobacterium tuberculosis (strain ATCC 25618 / H37Rv)) (UniProt P9WMN3). In words: inhibition of mycobacterial GlmU enzyme – biochemical, glucosamine-1-phosphate acetyltransferase (AID 1376).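 Further: 0% = complete reaction with vehicle and 100% = reaction without substrate.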 To be noted: M. tuberculosis GlmU acetyltransferase enzyme assay; stronger effect = higher value;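 tested at 30 µM in the primary screen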.
Chain of Bifunctional protein GlmU (Mycobacterium tuberculosis (strain ATCC 25618 / H37Rv)) (P9WMN3 whole entry, looked up): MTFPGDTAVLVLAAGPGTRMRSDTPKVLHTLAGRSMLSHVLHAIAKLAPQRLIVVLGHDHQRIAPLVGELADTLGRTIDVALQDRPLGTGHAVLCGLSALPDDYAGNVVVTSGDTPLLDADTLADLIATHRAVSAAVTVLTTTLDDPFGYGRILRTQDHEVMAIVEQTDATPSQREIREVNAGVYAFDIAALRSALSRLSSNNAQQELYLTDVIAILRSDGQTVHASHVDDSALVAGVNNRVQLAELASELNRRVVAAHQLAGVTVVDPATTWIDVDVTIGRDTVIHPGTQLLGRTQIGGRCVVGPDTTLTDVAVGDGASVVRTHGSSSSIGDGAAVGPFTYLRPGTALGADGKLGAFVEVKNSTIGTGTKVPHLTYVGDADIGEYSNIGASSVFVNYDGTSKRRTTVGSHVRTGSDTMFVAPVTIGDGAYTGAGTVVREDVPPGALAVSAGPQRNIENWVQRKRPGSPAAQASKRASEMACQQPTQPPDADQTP
Take `Nc1ccccc1NC1=CC(=O)CC(c2ccccc2)C1` (stereo not drawn): the inhibition was 2.07%.

With `CS(=O)(=O)NNC(=O)c1sccc1OCc1ncc(C(F)(F)F)cc1Cl`, the inhibition was -2.98%.

With `COCCn1c(Cc2ccccc2)nnc1SCC(=O)Nc1ccccc1`, the inhibition was 2.41%.

For `CCOc1ccc(N(CC(=O)NCC2CCCO2)C(=O)CCC(=O)Nc2nccs2)cc1` (stereo not drawn), the inhibition was -0.08%.

`COc1ccccc1C1C(C(=O)NCc2ccccc2)=C(C)Nc2ncnn21` (stereo not drawn): the inhibition was -0.29%.

For `COc1ccc(C(=O)N/C(=C\c2cccc3ccccc23)C(=O)N2CCN(C)CC2)cc1OC`, the inhibition was 0.44%.

For `CCN(CC)CCN(Cc1cc2cc3c(cc2[nH]c1=O)OCCO3)C(=O)NC1CCCCC1`, the inhibition was 4.4%.

Regarding `O=S(=O)(Nc1ccc(N2CCCCC2)cc1)c1ccc(F)c(F)c1`, the inhibition is 1.08%.

Consider `Cc1ccc(NC(=O)/C(C#N)=C/c2ccc(Sc3nc(C)cc(C)n3)o2)cc1`, for which the inhibition is 19.7% (active).

On to `O=c1/c(=C\c2cc([N+](=O)[O-])cc([N+](=O)[O-])c2O)sc2nc3ccccc3n12`, for which the inhibition is 33.8% (active).

With `c1ccc2oc(NC3=NCN(C4CCCCC4)CN3)nc2c1`, the inhibition was 0.06%.

For `COc1ccc(NC(=O)c2ccccc2-c2ccccc2)c(C)c1`, the inhibition was -1.21%.

On to `COc1ccc(/C=C2/C(=N)N3C(=NC2=O)Sc2cc(S(C)(=O)=O)ccc23)cc1OC`, for which the inhibition was 3.31%.

As to `Cc1ccc(C)c(NCc2ccccc2CO)c1`, the inhibition is -3.27%.

Take `COC(C[C@@H]1O[C@@H]1C(=O)[C@H](C)OCc1ccccc1)OC`: the inhibition was -0.47%.

In the case of `c1cc2nncn2nc1N1CCCC1`, the inhibition is -1.89%.

As for `CCOc1ccc(C2CC(c3ccc(F)cc3)Nc3nc(N)nn32)cc1` (stereo not drawn), the inhibition was 2.32%.

As to `CCN(CC)c1ccc(C=C2C(=O)OC3(CCCC3)OC2=O)cc1`, the inhibition was -0.14%.

`Cc1cc(N2CCN(C(=O)c3ccco3)CC2)n2nc(-c3cccc(Cl)c3)cc2n1`: the inhibition was 14.1% (active).

Take `S=c1[nH]nc(COc2ccccc2)n1/N=C/c1ccco1`: the inhibition was 3.61%.

For the molecule `COc1ccc(N(CC(=O)NN=C2CCCCCCC2)S(=O)(=O)c2ccccc2)cc1Cl`, the inhibition was 0.05%.

Turning to `Cc1noc(C)c1C(=O)N1CCCc2ccccc21`, the inhibition is -6.07%.

Consider `O=C1C(Cl)=C(Nc2ccccc2)C(=O)c2ccccc21`, for which the inhibition is -4.13%.

Consider `CCc1cc2c(SCC(=O)O)ncnc2s1`, for which the inhibition is -4.14%.

For the molecule `CCCCN(CC)CCNC(=O)c1cn(-c2ccc(Cl)cc2)c(=O)c2ccccc12`, the inhibition is -2.06%.

`O=C(CNC(=O)c1ccc2c(c1)OCCO2)N/N=C/c1ccco1`: the inhibition was -1.55%.

On to `O=C1NC(=O)N(c2ccccc2)C(=O)/C1=C/c1ccc(Sc2ccccc2)o1`, for which the inhibition is 19.6%.

Turning to `Cc1cccc(NC(=O)Cn2cnc3c(oc4ccccc43)c2=O)c1C`, the inhibition is 3.4%.

Take `COc1ccc(NC(=O)CN2C(=O)c3cccc4cccc2c34)c(OC)c1`: the inhibition is 0.85%.

As to `COc1cc(/C=C2\SC(=Nc3ccc(O)cc3)NC2=O)cc(OC)c1O`, the inhibition was 69.2% (active).

For the molecule `CCN(CC)c1ccc(C(=O)O)cc1`, the inhibition was -1.49%.

On to `Cc1ccc(C(=O)O)cc1-c1ccc(/C=C2\SC(=O)N(CC(=O)Nc3ccccc3)C2=O)o1`, for which the inhibition was 6.53%.

In the case of `Cc1nn(-c2cccc(C(F)(F)F)c2)c(Cl)c1/C=N/Nc1cccc(C(=O)O)c1`, the inhibition was -2.39%.

As for `CC(CCc1ccccc1)NC(=O)c1cccc([N+](=O)[O-])c1` (stereo not drawn), the inhibition was 13.1% (active).

As to `O=C(O)c1c2c(nc3ccccc13)/C(=C/c1ccc(O)cc1)CCC2`, the inhibition is -1.41%.

Turning to `NNC(=O)c1cc2sccc2s1`, the inhibition is 14% (active).

`Cc1ccccc1C(=O)N1CCN(c2ccc(NC(=O)c3ccc4c(c3)OCO4)cc2)CC1`: the inhibition was -4.66%.

On to `Cc1ccc(-n2c(N)c(C(=O)N3CCOCC3)sc2=S)cc1`, for which the inhibition is -2.93%.

For the molecule `O=C1CC(NCc2ccccc2)C(=O)N1c1ccc(F)cc1` (stereo not drawn), the inhibition was -3.58%.

For the molecule `CCCCNc1ccc(C(=O)O)cc1`, the inhibition is -0.8%.

`COc1cc(C(=O)Nc2ccncc2)c([N+](=O)[O-])cc1OC`: the inhibition is 6.59%.

As for `O=C(NCCCN1CCOCC1)c1sc2cc([N+](=O)[O-])ccc2c1Cl`, the inhibition is 12.9% (active).

In the case of `COc1cc(-c2ccc(Nc3ccccc3C(=O)O)c(OC)c2)ccc1Nc1ccccc1C(=O)O`, the inhibition was 27.4% (active).

`COc1cc2c(cc1NS(=O)(=O)N1CCCC1)oc1ccccc12`: the inhibition was 1.9%.

On to `COc1cc(C(=O)N2CCN=C2c2ccccc2)cc(OC)c1OC`, for which the inhibition was -4.46%.

`CCOC(=O)c1cnc(SCC#N)nc1N`: the inhibition was 0.91%.

In the case of `O=[N+]([O-])c1cccnc1N1CCCCC1`, the inhibition is 13.3% (active).

For the molecule `CCCCCCCCCCCC1=C(O)C(=O)C=C(O)C1=O`, the inhibition was 1.77%.

As to `COc1cc(O)c(C(CCN2CCCC2)c2cc(OC)c(OC)c(OC)c2)c(OC)c1` (stereo not drawn), the inhibition was 1.11%.

In the case of `CNc1nc(C)nc(-n2nc(C)cc2C)n1`, the inhibition is 13.6% (active).

For the molecule `O=C(O)C(Cl)Cl`, the inhibition was 2.18%.

Turning to `COc1ccccc1OCCCCN1CCN(C(c2ccccc2)c2ccccc2)CC1`, the inhibition was -0.89%.

Turning to `Cc1cccc(N2C(=O)C(O)=C(C(=O)c3cccs3)C2c2ccc(Cl)cc2)n1` (stereo not drawn), the inhibition is 3.09%.

Take `CCn1ncc(/C=C2/SC(=S)NC2=O)c1C`: the inhibition was 11.3%.

As for `Cc1cc2nccc(-c3ccco3)n2n1`, the inhibition was 13.6% (active).

As for `CCOC(=O)CNC(=O)CSc1nc(N)cc(N)n1`, the inhibition was 1.79%.

As for `CCN(CC)c1ccc(/C=C2/C(=O)NC(=O)N(Cc3ccco3)C2=O)cc1`, the inhibition is -0.51%.

Take `CC12CCC(C(=O)NCc3ccccc3)(OC1=O)C2(C)C` (stereo not drawn): the inhibition was 1.44%.

As to `CC(=O)N1CCC(=NNC(=O)CSc2cc(C)c(Br)cc2C)CC1`, the inhibition was -1.13%.

For `CCOc1cccc(C(=O)N(Cc2ccc(F)cc2)C2CCS(=O)(=O)C2)c1` (stereo not drawn), the inhibition is 3.65%.

As to `COc1ccc(C2CC(=O)c3cc(OC)c(OC)cc32)cc1OC` (stereo not drawn), the inhibition was -0.52%.

With `O=C(O)c1cc(-c2ccccc2)nc2nc(N3CCCCC3)sc12`, the inhibition was -4.63%.

Consider `O=C1C(Cl)=C(Nc2ccc(F)cc2)C(=O)N1CCc1ccccc1`, for which the inhibition is -4.15%.

For the molecule `O=C(O)c1cc(-c2ccc(/C=C3/SC(=S)N(Cc4ccccc4)C3=O)o2)ccc1Cl`, the inhibition was 17%.

With `Nc1ccc(Nc2ccccc2)c(Cl)c1`, the inhibition is 3.28%.

For the molecule `O=C(NCc1ccc2c(c1)OCO2)c1cc(-c2ccc(Cl)cc2Cl)on1`, the inhibition was -0.34%.

Turning to `CCOC(=O)CSc1nc2ccccc2c(=O)n1CC1CCCC1`, the inhibition was -1.38%.

As for `O/C(=C\Sc1nnc(Cc2ccccc2)o1)c1ccc(Br)cc1`, the inhibition was 9.57%.

With `COc1ccc(/C=C/C(=O)Nc2cc(C(F)(F)F)ccc2Cl)cc1OC`, the inhibition was -4.68%.

On to `O=C(NNS(=O)(=O)c1ccccc1)c1sccc1-n1cccc1`, for which the inhibition is -3.8%.

Turning to `CC1=C(C#N)C(=O)N(C2CCS(=O)(=O)C2)C(=O)/C1=C\c1ccco1` (stereo not drawn), the inhibition is 25.3% (active).

For the molecule `Cc1cc(C(=O)Nc2ccc(C)c(S(=O)(=O)N3CCOCC3)c2)c(C)o1`, the inhibition is -1.51%.

`O=C(Cc1c(O)c2ccccc2[nH]c1=O)N(Cc1ccccc1)Cc1ccccc1`: the inhibition was 35% (active).

`C#CCCOC(=O)N1C2=NC(C(=O)OC)=C(C(=O)OC)[C@@H]3N(CC=C)c4ccccc4[C@]23C[C@H]1C(=O)OC`: the inhibition is -1.18%.

Turning to `O=C(C(=S)N1CCOCC1)c1c[nH]c2ccccc12`, the inhibition was -1.14%.

For `Cc1nc2c(=O)n(-c3ccc(F)c(Cl)c3)nc(C)c2s1`, the inhibition is -1.25%.

For the molecule `Cc1cc(NCC2CCCO2)n2c(nc3ccccc32)c1C#N` (stereo not drawn), the inhibition was 12.8% (active).

As for `CCC(=O)OCCNc1cc(Sc2nccn2C)c2nonc2c1[N+](=O)[O-]`, the inhibition was 12.7%.

On to `Cc1ccc(-c2nc(C)sc2CC(=O)Nc2nnc(C)s2)cc1`, for which the inhibition is -1.22%.

For the molecule `Cc1ccccc1NC(=O)CN1C(=O)S/C(=C\c2ccc(-c3cccc(C(=O)O)c3C)o2)C1=O`, the inhibition was -5.01%.

Regarding `O=C(/C=C/c1ccccc1)Oc1cccc2cccnc12`, the inhibition was 0.34%.

As for `COc1ccc(NCC(=O)Nc2ccccc2C#N)cc1Cl`, the inhibition is 16.5% (active).

Turning to `CCCCC(=O)Nc1nc(C)c(C(C)=O)s1`, the inhibition is -1.28%.

For the molecule `COc1ccc(C)cc1-n1nnnc1SCC(=O)Nc1cc(C)on1`, the inhibition was 4.65%.

As to `O=c1oc2ccccc2c2oc3cc(O)c(O)cc3c12`, the inhibition was 2.91%.

`Cc1cccc(NC(=O)CCc2ccc(S(=O)(=O)NC3CCCCC3)cc2)c1`: the inhibition was 4.56%.

On to `NC(=O)c1ccccc1NC(=O)Nc1cccc(Cl)c1`, for which the inhibition is 14.1% (active).

In the case of `Cc1ccc(C2=CC(C)(c3ccc(C)cc3)Nc3nc(C(F)(F)F)nn32)cc1` (stereo not drawn), the inhibition is -1.89%.

For the molecule `Cc1nc2cccc(C(=O)NCc3ccccc3)c2o1`, the inhibition is -4.24%.

As for `Cc1csc(NC(=O)c2sc3nc(-c4cccs4)ccc3c2N)n1`, the inhibition is 0.71%.

Take `Cc1cccc(N2C(=O)NC(=O)/C(=C/c3ccc(-c4ccc(C(=O)O)c(Cl)c4)o3)C2=O)c1`: the inhibition was -1.08%.

Turning to `Cc1cc(N2CCC(C(=O)NC3CC3)CC2)nc(-c2ccccc2)n1`, the inhibition was 1.37%.

Regarding `O=C1c2ccccc2S(=O)(=O)c2cc(C(=O)N3CCN(c4ccccc4)CC3)ccc21`, the inhibition is -0.95%.

Consider `CCc1ccccc1NC(=O)c1ccc(CN2CCC(Cc3ccccc3)CC2)cc1`, for which the inhibition was 3.49%.

Turning to `O=c1[nH][nH]cc1C=Nc1ccccc1O`, the inhibition is -0.91%.

Take `C=CCOc1c(CNc2cccc(C(=O)O)c2)cccc1OC`: the inhibition was -2.58%.

As to `CC(C)NC(=O)CSc1nnc2sc3ccccc3n12`, the inhibition was 7.28%.

Regarding `CC1=NN(c2ccccc2)C(=O)/C1=C/c1c(O)n(-c2ccc(F)c(Cl)c2)[nH]c1=O`, the inhibition is 13.6% (active).
